Most compounds without a hit are left out; they make up all but 11% or so of the library.
HPGD inh = qHTS Assay for Inhibitors of HPGD (15-Hydroxyprostaglandin Dehydrogenase); Potency, µM, for inactives: at the highest dose activity change, negative = inhibition, hits mostly inhibitors; actives 4.3% (n = 150,000); 15-hydroxyprostaglandin dehydrogenase [NAD(+)] (Homo sapiens), P15428; AID 894, 2007; purified HPGD, NADH fluorescence kinetic, PGE2 substrate; also: potency is read from the fitted curve at half-maximal effect
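NADH formation kinetics: reaction with 30 uM PGE2 and 1 mM NAD+ (final), 20 nM enzyme, Tris-HCl pH 8 with Tween 20, after 15 min compound preincubation at room temperature. Fluorescence change, last versus first of five reads.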
PNC assembly inh = High Content Assay for Compounds that inhibit the Assembly of the Perinucleolar Compartment; PC3M PTB-GFP, PNC prevalence imaging, 16 h; stronger effect = lower value; activity change (PNC), negative = inhibition, % at 10 µM; actives 3.1% (n = 140,000);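 active = readout at or below -70, meaning at least 70% loss of cells showing the perinucleolar compartment, a nuclear body marking cancer cells; inconclusive = readout between -30 and a set limit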;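 also: plate controls were DMSO wells for no effect and camptothecin positive control wells for full effect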
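Read-out is percentage of cells bearing a perinucleolar compartment, from automated 20x imaging of fixed, Hoechst-stained PC3M PTB-GFP cells. Cells were seeded 4 h, then exposed 16 h to compound (23 nl of library stock) in duplicate plates.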
ALDH1A1 block = qHTS Assay for Inhibitors of Aldehyde Dehydrogenase 1 (ALDH1A1); Aldehyde dehydrogenase 1A1 (Homo sapiens), P00352; Purified ALDH1A1, NADH fluorescence, propionaldehyde substrate; Potency, µM (series often up to 75.3 µM), for the others: at the top dose activity, negative = inhibition, actives largely listed as inhibitors; actives 7.3% (n = 220,000);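 also: potency is read from the fitted curve at half-maximal effect; plate controls were no enzyme wells and a reference inhibitor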
Target sequence (P00352 whole entry, looked up): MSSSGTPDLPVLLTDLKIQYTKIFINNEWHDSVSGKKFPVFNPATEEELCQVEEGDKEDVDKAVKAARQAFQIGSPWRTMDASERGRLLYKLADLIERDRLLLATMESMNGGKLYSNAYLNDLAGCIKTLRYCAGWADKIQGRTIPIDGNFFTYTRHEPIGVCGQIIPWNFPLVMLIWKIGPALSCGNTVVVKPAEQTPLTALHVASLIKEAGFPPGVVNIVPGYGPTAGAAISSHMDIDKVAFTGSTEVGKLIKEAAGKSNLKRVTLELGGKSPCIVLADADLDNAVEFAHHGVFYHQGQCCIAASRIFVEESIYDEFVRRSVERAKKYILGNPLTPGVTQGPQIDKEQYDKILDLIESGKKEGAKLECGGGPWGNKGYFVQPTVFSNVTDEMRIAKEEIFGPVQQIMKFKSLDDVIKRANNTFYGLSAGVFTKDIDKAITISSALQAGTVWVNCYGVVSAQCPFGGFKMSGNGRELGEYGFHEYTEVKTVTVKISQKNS
IMPase inh = qHTS Assay for Identifying the Cell-Membrane Permeable IMPase Inhibitors; Inositol monophosphatase 1 (Rattus norvegicus), P97697; CHO-M1 cells, IP1 accumulation, HTRF TR-FRET ratio; inhibition (IP1 accumulation), % at 46.1 µM; 120,000 tested, under 10 active; AID 901, 2007; active = well fitted curve in the direction sought with a large enough effect in the signal ratio, not every such curve was filed as active; inconclusive = small, poorly fitted or top-dose-only effect, or a change in a side signal; inactive = no such curve, though single readings can be large or run the other way; the % refers to the signal ratio;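 also: cells stimulated with carbachol in lithium chloride buffer; plate controls were DMSO basal wells for no effect and reference inhibitor wells for full effect; higher means more IMPase inhibition seen as more IP1 and lower FRET ratio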
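Elevated IP1 in lysates lowers TR-FRET signal (665/620 ratio and 620 channel reported). Cells were CHO-M1, given carbachol (50 uM as added) plus 50mM LiCl, pH 7.4, 30 min, 37C; compounds titrated up to 46 uM; AC50 by Hill equation.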
IMPase Li inh = qHTS Assay for Identifying the Cell-Membrane Permeable IMPase Inhibitors: Potentiation with Lithium | CHO-M1 cells, IP1 TR-FRET (IP-One), carbachol + lithium | Potency, µM (series often up to 59.4 µM), inactives show at the highest dose activity, negative = IMPase inhibition, actives largely listed as inhibitors | actives 0.35% (n = 210,000) | AID 1457, 2008; active = well fitted inhibition curve with a large enough effect; inconclusive = small, poorly fitted or top-dose-only effect; inactive = no such curve, though single readings can be large or run the other way;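 also: IP1 builds up when IMPase is blocked and the TR-FRET signal falls; potency is read from the fitted curve at half-maximal effect; plate controls were basal vehicle for no effect and high inhibitor control for full effect; nearly all actives have a fitted effect of over 50% in size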
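Lithium-sensitised IP1 accumulation assay; M1-expressing CHO cells treated 30 min at 37C with compound. Competitive antibody detection by time-resolved FRET followed a 10 min room-temperature lysis step.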
* hit, by the source's call; ? = inconclusive; . = no result shown; [ ] = dose if it differs, or a comment. Unless noted, calls follow the shape of the dose curve; as a rule, active = well fitted inhibition curve with a large enough effect (not every such curve was filed as active); inconclusive = small, poorly fitted or top-dose-only effect, or another doubt; inactive = no such curve, though single readings can be large or run the other way. Unless noted, % is scaled to controls: 0 for no effect and ±100 for the full control effect.

SMILES	HPGD inh	PNC assembly inh	ALDH1A1 block	IMPase inh	IMPase Li inh
CN(C)/C=C/C(=O)c1cccc(Cl)c1	25µM*	-1	?	9	-7%
COC(=O)C1=C(C(=O)OC)[C@@H]2N(Cc3ccccc3)c3ccccc3[C@@]23C[C@@H](C(=O)OC)N=C3N1	-3%	.	8%[13.5 µM]	.	4%
CO[C@H]1COC(=O)C/C=C\[C@@H](C)COC(=O)[C@@H](C)NC(=O)C/C=C\[C@@H]1C	.	.	16%[13.5 µM]	.	.
CCn1c(C)cc2c(c1=O)C(c1ccc3c(c1)OCO3)C(C#N)=C(N)O2 (configuration not stated)	-15%	34	-16%	10	39%[38.3 µM]
CS(=O)(=O)N(CC(=O)Nc1ccc2c(c1)OCO2)c1ccc2c(c1)OCO2	-4%	18	5%	8	41%[38.3 µM]
Cc1ccc(-c2nnc(SCC#N)n2N)cc1	?	-83*	-9%	-10	17%[38.3 µM]
O=C(Nc1ccccc1)NC1(C(=O)NCc2cccs2)CCCCC1	?	-96*	?	-3[1.84 µM]	11%[38.3 µM]
COc1ccc2nc(Nc3sc4c(c3C(N)=O)CCCC4)sc2c1	16µM*	-9	8.9µM*	-9	1%
CCOc1cccc(-c2nnc(SCC(=O)Nc3cc(C)ccc3OC)n2N)c1	-15%	3	-1%	5	-25%[38.3 µM]
O=C(CSc1nnc2sc3ccccc3n12)c1ccco1	22µM*	-13	16µM*	-8	-9%
C=CCNC(=O)c1ccc2c(=O)n(CCCN3CCCC3=O)c(=S)[nH]c2c1	.	.	3.2µM*	.	12%
COC(=O)/C=C1\S/C(=N/N=C/c2ccccc2)NC1=O	25µM*	-4	1%	13	2%
Nc1nc(N)nc(CCCc2nc(N)nc(N)n2)n1	-2%	.	3%[13.5 µM]	.	-18%
Fc1ccc(-n2c(-c3ccc4c(c3)OCO4)n[nH]c2=S)cc1Cl	10µM*	-9	?	-12	-1%
CCOc1ccc(Br)cc1S(=O)(=O)Nc1ccc(Cl)c(S(=O)(=O)N(C)C)c1	.	44	0.35µM*	-6	.
O=C(O)C(Cc1ccccc1)N1C(=O)/C(=C/c2ccccc2)SC1=S (configuration not stated)	-23%	20	-6%	.	1%
Cc1ccc(/C=C(\C#N)C(=O)NC(C)C)o1	.	.	?	.	1%
CC(=O)c1cccc(S(=O)(=O)NCC(c2ccco2)N2CCCCC2)c1 (configuration not stated)	-17%	34	11µM*	?	5%[38.3 µM]
COc1ccc(CNC(=O)COC(=O)CCC2CCCCC2)cc1	.	36	5.6µM*	-5	.
COC(=O)[C@@H]1C[C@H]2CC[C@H](O)C[C@H]2N1Cc1c(F)cccc1Cl	-11%	.	0%	.	-2%
CCN1CCN(CC(=O)c2cc(Cl)ccc2Cl)CC1	.	.	14µM*	.	9%
Cc1nc2ccc(S(=O)(=O)NCC(=O)N3CCCC(C)C3)cc2s1 (configuration not stated)	-6%	22	-2%	1	-5%[38.3 µM]
CCC(C)NC(=O)c1ccc(C(=O)c2ccccc2)cc1 (configuration not stated)	.	.	?	.	13%
COc1cc(C(=O)Nc2cc3c(cc2C)n(C)c(=O)c(=O)n3C)cc(OC)c1OC	.	.	.	-4	.
CCn1nc(C(=O)Nc2nc3ccccc3[nH]2)c2ccccc2c1=O	-10%	-89*	-10%	.	1%
SMILES	HPGD inh	PNC assembly inh	ALDH1A1 block	IMPase inh	IMPase Li inh
Clc1cccc(Cl)c1C(Nc1nncs1)Nc1nncs1	-4%	.	?	.	-7%
CCCCCn1cnc2c(sc3nc4c(cc32)CSC(C)(C)C4)c1=O	?	?	2.8µM*	.	-6%
CCN1C(=O)C(CC(=O)Nc2ccc(OC)cc2)N(CCc2ccc(OC)cc2)C1=S (configuration not stated)	.	.	2.2µM*	.	4%
CCN(CC)C(=O)c1ccc(S(=O)(=O)NCc2cccnc2)cc1	?	8	5%	-5	1%[38.3 µM]
CCOC(=O)CNC(c1ccccc1)c1cc(Br)ccc1NC(=O)c1ccc(Cl)cc1 (configuration not stated)	.	.	.	-8	.
CCN(CC)S(=O)(=O)c1cccc(-c2n[nH]c(=S)n2Cc2ccccc2)c1	.	.	7.1µM*	.	4%
CCNc1ncc2nc(-c3cc(F)cc(F)c3)c(=O)n(Cc3cccs3)c2n1	?	.	?	.	4%
